Test results: PubChem BioAssay AID1159537 (DiRusso Lab, Biochemistry Department, University of Nebraska, 2015)
Screen size: about 44,000 compounds; about 370 (0.84%) were called active. The rule behind the calls is not given here. The full list was thinned out, with actives kept by preference.

experiment: compounds raising algal triacylglycerol storage – qHTS, Chlamydomonas reinhardtii, primary screen (AID 1159537); details: Chlamydomonas reinhardtii TAG, Nile Red fluorescence, 72 h;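 note: hits raise Nile Red signal meaning more stored TAG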

Row | SMILES | outcome
1 | CCN1CCN(CC2=CC[C@H]3C[C@@H]2C3(C)C)CC1 | inactive [screened at 10 µM (by protocol)]
2 | N#CC(/C=C/c1ccccc1)N1CCOCC1 (stereo not given) | inactive
3 | CCN(CC)CC#CCOc1ccccc1 | active [screened at 10 µM (by protocol)]
4 | Nc1ccc(-c2ccc(N)c(N)c2)cc1N | inactive [screened at 10 µM (by protocol)]
5 | Fc1cccc(Cl)c1CN1CCN(c2ccccc2)CC1 | inactive
6 | Cc1cccc(OCC(=O)N2CCN(Cc3ccccc3)CC2)c1C | inactive [screened at 10 µM (by protocol)]
7 | CN1CCN(Cc2cc(Br)cs2)CC1 | inactive [screened at 10 µM (by protocol)]
8 | O=c1cccc2n1CC1CC2CN(c2nc(N3CCOCC3)nc(N3CCOCC3)n2)C1 (stereo not given) | inactive
9 | O=[N+]([O-])c1ccc(CN2CCN(c3cccc(Cl)c3)CC2)cc1 | inactive
10 | O=C(Nc1cccc(OC(=O)N2CCCCC2)c1)N1CCOCC1 | inactive
11 | CN1CCCN(CC2=CC[C@H]3C[C@@H]2C3(C)C)CC1 | active [screened at 10 µM (by protocol)]
12 | Cc1ccc(C)c(N2CCN(Cc3ccc([N+](=O)[O-])cc3)CC2)c1 | active
13 | CCC1(c2ccccc2)C(=O)NC(=O)N(C)C1=O (stereo not given) | inactive
14 | CCN(CC)CCNc1ccc([N+](=O)[O-])c2cccnc12 | inactive [screened at 10 µM (by protocol)]
15 | COc1ccccc1N1CCN(Cc2cccc([N+](=O)[O-])c2)CC1 | inactive
